# Data published in the supplement of paper PMC5499739.
# Over roughly 16,000 sequences, “Z-score” has its median near -0.37; the highest 2% begin near 3.2. Shown is part of a subset that was picked to be rich in the highest values.
# Test system: RBM10 RRM1-ZnF (GST-tagged construct)
# Experiment: RNAcompete 7-mer binding Z-score; higher = stronger binding preference
# Method in brief: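 In 1 ml Hepes pH 7.8 buffer with KCl, NaCl, glycerol, DTT, BSA and glutathione Sepharose beads, GST-tagged RBM10 constructs (20 pmol) were incubated for 30 min at 4°C with 1.5 nmol of a designed pool of 241 399 RNAs up to 41 nt. Four 2-min washes at 4°C followed, and bound RNA was detected by microarray hybridisation. Heptamer motif enrichment was expressed as a one-sided Z-score across probes containing each motif.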
row,Sequence,RNAcompete 7-mer binding Z-score
1,CAGGGUG,3.21
2,UUCCGGC,-0.649
3,GUGGGUA,3.53
4,GGCAGUC,0.28
5,AGGUUCA,-0.0285
6,GAGGUGA,2.56
7,UGACAGG,2.13
8,CGGGGAG,2.57
9,AAAAAGG,2
10,AGAUAUC,-0.688
11,ACGAGGU,0.959
12,UAUACUC,-0.769
13,UCAGCGG,0.309
14,GAAGACG,1.09
15,AACAACC,-0.72
16,GGAGGCU,1.41
17,GGAGGGC,3.13
18,AAAUGGA,3.63
19,UGUUGUC,-0.574
20,GAAGGUU,2.87
21,AUUGAGG,1.63
22,ACGGGAA,3.12
23,AGAAGAG,1.64
24,UUUUUAA,-0.652
25,UACAGGU,0.881

row,Sequence,RNAcompete 7-mer binding Z-score
1,GGGUGUA,3.43
2,AACGCUG,-0.5
3,GUGAAGG,3.74
4,CCUUAUA,-0.87
5,CAUCACC,-0.795
6,GCGACCC,-0.545
7,CGACGCA,-0.36
8,AGGUGGU,2.18
9,AGGGAAC,2.57
10,UAACUAU,-0.617
11,GUGAGGA,2.69
12,AGGGUGG,4.42
13,GAUAUGG,3.3
14,GGGGCGU,2.64
15,GGGAGGA,3.47
16,CGGGGUA,3.2
17,CCAGCAA,-0.617
18,GGUGGAA,3.81
19,AUGGGGG,4.12
20,UGGGCGC,1.16
21,UAUGCCC,-0.6
22,AAUGGUA,2.63
23,GGGCUAU,0.849
24,UCGGGGU,2.07
25,AGGGAGU,2.96

row,Sequence,RNAcompete 7-mer binding Z-score
1,AAGGGAA,4.37
2,AGGGUUG,3.8
3,AAACCCA,-0.701
4,GACUAUA,-0.542
5,CUUCGGC,-0.759
6,GUGGAAC,1.61
7,GGGGUGC,2.92
8,UCGAGCG,0.0723
9,CGAGGUA,1.57
10,AAUGGAA,3.35
11,AGAUGGU,1.71
12,GACCGGC,-0.532
13,GAGGAUG,3.1
14,ACGCCAU,-0.665
15,CUAUUGC,-0.714
16,GCAAGGG,3.46
17,UCGGGAA,1.33
18,GAGGGUC,1.44
19,AGGGUAU,3.69
20,GAGGAAU,1.58
21,UCCUUGC,-0.733
22,CCCUGGA,-0.123
23,GUUUGGA,1.36
24,GCGGGGG,3.94
25,GGGGCGA,2.46

row,Sequence,RNAcompete 7-mer binding Z-score
1,GAGGCAC,0.628
2,AUUUAUC,-0.691
3,UGGGAUU,1.9
4,CCCGAGG,0.384
5,GGACUAU,0.000789
6,GGGGUAC,2.57
7,GGAGGAA,2.93
8,UGGGUAG,3.5
9,AGCGGAU,3.22
10,AAUGGAG,3.43
11,CGCGGCG,1.25
12,AGCAAUC,-0.435
13,ACAUUGG,0.553
14,GUGGGAG,4.08
15,CAGCUCG,-0.704
16,GGGGAUG,4.52
17,GUGGAGC,2.91
18,GUGGGGG,4.47
19,GUGUUUA,0.27
20,UCGCACU,-0.565
21,CAAAACG,-0.119
22,UUUGACC,-0.88
23,GGGGGAG,3.22
24,GUAGGGC,2.49
25,UGCUUGA,-0.737

row,Sequence,RNAcompete 7-mer binding Z-score
1,UGGGAAG,4.03
2,AGAUAGU,0.0853
3,CGGGUUG,2.79
4,UUGGCGA,0.605
5,GUGGAAG,3.83
6,AGGGUAG,3.72
7,CGGGAAA,2.41
8,CGAAAGG,2.19
9,UAAGGCG,1.03
10,UCAUCUG,-0.844
11,ACUUAUG,-0.655
12,AUGGAGA,2.62
13,CGACAAC,-0.542
14,AUGGUGG,3.82
15,UAAGGUG,2.16
16,AGGGGUG,3.85
17,UCUGCAG,-0.629
18,GGGAGGU,3.68
19,GGGUAAG,4.39
20,GGUAUGG,4.22
21,UAAUGGA,1.93
22,GGUGAGG,4.5
23,CUGAGGG,1.81
24,CAGCGUC,-0.623
25,CGGAGGG,2.91

row,Sequence,RNAcompete 7-mer binding Z-score
1,GGGGUUA,3.21
2,ACACGGC,-0.191
3,CCCGCUC,-0.552
4,ACAGGGA,3
5,AGAGGGU,2.22
6,AGAAGUA,0.173
7,GUUCGCA,-0.652
8,GGGGAUA,3.45
9,CGGUGGG,3.2
10,CAGCCUG,-0.513
11,AGGGUUC,0.985
12,GCUUCCC,-0.665
13,UGAAGGG,3.82
14,AAAUUCA,-0.668
15,CGGCGGA,0.862
16,GAUGGUA,2.28
17,UGGGAGG,4.4
18,CACGCAA,-0.464
19,GGGGGCU,2.22
20,CGUAGGU,0.949
21,AUAGCAG,0.358
22,GCGUCAC,-0.0252
23,GAGGGUU,3.03
24,UUAUCGG,-0.171
25,GUAGAGG,3.56

row,Sequence,RNAcompete 7-mer binding Z-score
1,CAAUGAA,-0.496
2,AGUCAGU,0.0105
3,UGGUGGC,1.8
4,CAGGGGU,3.01
5,AGAUGCG,0.111
6,UAGUUAA,-0.373
7,UUAAAAA,-0.444
8,CAGGGUC,1.09
9,UGUGGAG,2.62
10,UAGGAGG,2.77
11,AGUGGAC,1.34
12,CGUAUGC,-0.542
13,UCCAACC,-0.805
14,GGUUAGG,4.59
15,GAAGGAA,4.56
16,CAGGAAA,0.94
17,GGUAGGA,3.4
18,AUGUGGC,0.586
19,UGGGGGA,3.71
20,AUGUAAG,0.397
21,UUGGGGU,3.27
22,GAGGGAU,3.16
23,CGAGGGC,1.06
24,UGGUGGG,4.74
25,AUGGGUC,2.19

row,Sequence,RNAcompete 7-mer binding Z-score
1,GUUAUUC,-0.513
2,UUAGAGG,1.31
3,AGUAUUC,-0.493
4,AGAGGGG,2.11
5,GAAAAAG,1.49
6,UGAGCGG,2.38
7,GUCGCUA,-0.243
8,CACCAAU,-0.639
9,GAUGGGU,3.53
10,GUGGGUC,2.36
11,UUUCGUC,-0.811
12,CGCUAUC,-0.668
13,UAAGGAU,1.42
14,CGUUACU,-0.558
15,UAAAGGG,2.85
16,UACGUGU,-0.318
17,AGAGUGG,2.81
18,GCGAGGA,1.93
19,GAAAGGU,4.51
20,CGGUGGA,2.43
21,AGAGGUG,2.04
22,CCAUCUG,-0.772
23,UGGGCGG,3.38
24,GGAAGGU,4.23
25,UUUGCGU,-0.642

row,Sequence,RNAcompete 7-mer binding Z-score
1,GGGGUCA,2.86
2,CAGGGUA,2.99
3,GGGCGGG,3.66
4,GGGACGG,3.45
5,GUGGGUG,4.14
6,UGGGGCG,2.54
7,GACCCCU,-0.704
8,CGGGUAG,2.18
9,AUACACC,-0.795
10,CACCUUG,-0.516
11,GCGAAGG,2.06
12,UGGUGUA,1.52
13,AACGACU,-0.457
14,AUGAGGG,3.84
15,GGGCCGU,0.53
16,CAGCAAG,-0.0804
17,UAGGAAA,1.47
18,GUGGCGC,0.992
19,GAGUGGC,1.53
20,CAAUGGG,2.34
21,UAAGGUA,1.5
22,UGUUUCU,-0.418
23,UCGUCAA,-0.594
24,GAAGUUA,0.309
25,AGGGGGA,2.47

row,Sequence,RNAcompete 7-mer binding Z-score
1,GGGUUGG,4.64
2,UUUUCUU,-0.772
3,GAAGUGC,0.29
4,UAAGGAA,1.64
5,GAAGGGA,4.52
6,UGGGUAU,2.37
7,GGUUACA,1.26
8,CAUAACA,-0.444
9,UGGGUAC,2.69
10,AAGGUUG,3.49
11,GGGUAAA,3.98
12,CAGGUUG,2.04
13,UCUGUGA,-0.581
14,UGGACGG,3.09
15,GUUCUGU,-0.431
16,CAGGGAG,2.8
17,GAAGGGU,4.19
18,GAGGAGA,1.69
19,GGUGCGG,2.92
20,CGUUUGG,0.296
21,AAUUGGG,2.54
22,CUGGGAG,1.66
23,UUGGGUC,1.04
24,UGACUCG,-0.487
25,GUCCAUU,-0.818

row,Sequence,RNAcompete 7-mer binding Z-score
1,CUCAAUA,-0.802
2,GGGGUAU,3.17
3,GGGUAUC,2.04
4,UGGGUUA,3.28
5,GGGAUAC,2.5
6,CCUCCUC,-0.542
7,GGGAAAA,3.4
8,CUUACAC,-0.841
9,AUAAAGG,1.64
10,CGGGUGA,2.66
11,GCUUGUC,-0.665
12,AGGUGUU,0.988
13,GGGGGUU,3.67
14,UAGAAGG,3.12
15,ACUAUCU,-0.759
16,CAGCAAC,-0.539
17,GUGAGGG,3.75
18,GCCCGCC,-0.132
19,GGACGGC,1.19
20,CUGGGUU,1.53
21,CCGCACC,-0.509
22,AACUCUA,-0.854
23,GAGGCCG,0.0723
24,GGGGGAU,3.32
25,UGAAUAG,0.387

row,Sequence,RNAcompete 7-mer binding Z-score
1,UAGUGGA,1.54
2,AAGGCCA,-0.00896
3,AGUCGUG,0.124
4,UGUCCAC,-0.558
5,UCCGGCG,-0.275
6,AGCUGGA,0.8
7,GGCCUAU,-0.565
8,AACGGUG,1.56
9,GACGGGG,3.13
10,GAACCAG,-0.0934
11,GAGGGGC,2.44
12,UUGAGGC,0.115
13,GGGCAUA,1.66
14,GGGGCAG,3.4
15,CAUCCGC,-0.847
16,AUGGAUU,1.71
17,GGGUGGU,4.8
18,GCAGGGG,3.32
19,UCGAAGC,-0.36
20,AGAUGAG,1.43
21,UACCCAG,-0.659
22,GUAGGGU,4.46
23,GAGCUGG,1.88
24,CCUCGCU,-0.681
25,GGUGGUG,3.56

row,Sequence,RNAcompete 7-mer binding Z-score
1,UUCACGG,-0.448
2,GGAUUGG,3.79
3,UUGCACU,-0.639
4,GGCUUAG,0.527
5,ACAACCA,-0.464
6,GCCGCGA,-0.422
7,CUGGGGC,0.901
8,CGGUUGG,2.56
9,CGAGCGU,0.0495
10,UGGCGGU,1.49
11,UCCAACU,-0.85
12,AGAAGGC,0.699
13,AACAGAA,-0.0447
14,GGAACGG,4.07
15,GAGCGGG,3.61
16,GUCCAUA,-0.623
17,ACGCUCG,-0.636
18,GGGAAUU,2.4
19,AGAAGAA,1
20,GGAUAGG,4.11
21,GGCGGGG,3.96
22,UUUGCUC,-0.867
23,CUCAGGU,-0.0447
24,ACGGGUA,2.05
25,UCGGGUA,1.4

row,Sequence,RNAcompete 7-mer binding Z-score
1,GGAGGAU,2.46
2,CUUACCC,-0.792
3,UACCAAC,-0.668
4,GAAGGAU,3.32
5,GGACAGG,3.3
6,GGGGUGU,4.3
7,AAAAUAU,-0.324
8,GAACGGC,0.693
9,GGACGGG,4.52
10,CCGAAGC,-0.61
11,ACAGGGG,3.33
12,CAAUGGA,1.1
13,AUGGGUG,4.03
14,UAAUGGG,2.84
15,CGAACGG,1.21
16,ACGAGGC,0.319
17,GCGUUUG,0.131
18,UGAAUGG,2.5
19,UGGAUAU,1.17
20,AAUUUGA,-0.399
21,GGUCGGU,1.24
22,CGACGGG,1.62
23,UUGGUCA,0.0788
24,AAGGAAG,3.84
25,AUGUGGA,2.27

row,Sequence,RNAcompete 7-mer binding Z-score
1,UGGCGUA,0.316
2,GAGGACC,0.235
3,GAUGGGA,3.76
4,AUUGGUG,2.27
5,AUCACAU,-0.457
6,UCGCGUA,-0.532
7,CGGUAAG,1.26
8,GAAGGCU,0.621
9,ACUCUUU,-0.844
10,GGGGUUG,3.76
11,CGGGAUA,1.56
12,UGCGGGA,1.87
13,AGAAGCU,-0.48
14,AUAGAAU,-0.132
15,GCAGGGA,2.92
16,AGGGUUA,3.55
17,GUUUUGG,1.15
